PPARg SRC-3 ag = PPARgamma agonists recruiting SRC-3 coactivator, primary screen, biochemical; hit rate 0.26% among 200,000; Peroxisome proliferator-activated receptor gamma (Homo sapiens), P37231; activation, % at 8 µM; biochemical PPARgamma/SRC-3 coactivator recruitment assay; in the data active means activation above about 23%;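 further: 0% = DMSO and 100% = reference agonist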
SRC1 TRFRET art = TR-FRET detection interference compounds, primary screen, artefact control for PPARgamma SRC-1 recruitment agonists, biochemical, TR-FRET emission ratio | TR-FRET detection artefact counter-screen; active compounds read high | TR-FRET ratio at 8 µM | hit rate 0.34% among 99,000 | AID 1051, 2008; in the data active means TR-FRET ratio above about 2300
SRC2 TRFRET art = TR-FRET signal artefacts, primary screen, artefact control for PPARgamma SRC-2 agonist project, biochemical | TR-FRET artefact counter-screen; active compounds read high | TR-FRET ratio at 8 µM | hit rate 0.4% among 200,000 | AID 1049, 2008; in the data active means TR-FRET ratio above about 2000
PPARg SRC2 recr = agonists of PPARg-SRC-2 recruitment, primary screen, biochemical, HTS; Peroxisome proliferator-activated receptor gamma (Homo sapiens), P37231; PPARgamma LBD-SRC-2 recruitment; activation, % at 8 µM; hit rate 0.34% among 200,000; AID 1032, 2008;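 further: 0% = vehicle and 100% = reference agonist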
SRC3 TRFRET art = TR-FRET detection interference compounds, artefact control for PPARgamma SRC-3 recruitment agonists, biochemical, TR-FRET ratio; TR-FRET artefact counter-screen, PPARgamma/SRC-3 format; active compounds read high; TR-FRET ratio at 8 µM; hit rate 0.39% among 99,000; AID 1048, 2008; in the data active means TR-FRET ratio above about 2000
PPARg SRC-1 ag = PPARgamma agonists recruiting SRC-1 coactivator, primary screen, biochemical; Peroxisome proliferator-activated receptor gamma (Homo sapiens), P37231; PPARgamma-SRC-1 coactivator recruitment biochemical assay; activation, % at 8 µM; hit rate 0.41% among 200,000; in the data active means activation above about 19%;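 further: 0% = DMSO and 100% = reference agonist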
PPARg SRC2 conf = agonists of PPARgamma SRC-2 coactivator recruitment, confirmation, biochemical, HTS. biochemical SRC-2 recruitment by PPARgamma. activation, % at 8 µM. AID 1297, 2008. hit rate 52% among 790. shares compounds with PPARg SRC-3 ag;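 further: 0% = vehicle alone and 100% = reference agonist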
PPARg SRC1 conf = PPARgamma agonists recruiting SRC-1 coactivator, confirmation, biochemical | shares compounds with PPARg SRC-3 ag | PPARgamma–SRC-1 coactivator recruitment biochemical assay | activation, % at 8 µM | hit rate 43% among 790; in the data active means activation above about 20%;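 further: 0% = vehicle wells and 100% = reference agonist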
PPARg SRC3 ag = PPARgamma-driven SRC-3 coactivator recruitment agonists, confirmation, biochemical | shares compounds with PPARg SRC-3 ag | biochemical PPARgamma-SRC-3 coactivator recruitment, agonist mode | activation, % at 8 µM | hit rate 29% among 790 | AID 1301, 2008; in the data active means activation above about 24%;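 further: 0% = vehicle wells and 100% = reference agonist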
Target sequence (P37231 whole entry, looked up): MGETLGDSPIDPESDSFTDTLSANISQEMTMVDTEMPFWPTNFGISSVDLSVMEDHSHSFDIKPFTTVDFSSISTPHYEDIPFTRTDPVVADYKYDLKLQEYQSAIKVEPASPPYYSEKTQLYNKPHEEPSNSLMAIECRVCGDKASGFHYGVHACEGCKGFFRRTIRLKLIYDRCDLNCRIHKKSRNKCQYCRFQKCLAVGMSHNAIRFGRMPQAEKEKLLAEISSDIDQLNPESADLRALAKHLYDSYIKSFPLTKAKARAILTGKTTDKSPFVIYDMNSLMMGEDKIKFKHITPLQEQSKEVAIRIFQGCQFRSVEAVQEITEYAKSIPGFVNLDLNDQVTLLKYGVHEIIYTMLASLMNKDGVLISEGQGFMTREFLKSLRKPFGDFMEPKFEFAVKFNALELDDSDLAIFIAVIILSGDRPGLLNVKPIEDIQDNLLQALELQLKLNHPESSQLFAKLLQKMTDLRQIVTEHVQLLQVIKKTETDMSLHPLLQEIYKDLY
Target sequence (Q9Y6Q9 whole entry, looked up): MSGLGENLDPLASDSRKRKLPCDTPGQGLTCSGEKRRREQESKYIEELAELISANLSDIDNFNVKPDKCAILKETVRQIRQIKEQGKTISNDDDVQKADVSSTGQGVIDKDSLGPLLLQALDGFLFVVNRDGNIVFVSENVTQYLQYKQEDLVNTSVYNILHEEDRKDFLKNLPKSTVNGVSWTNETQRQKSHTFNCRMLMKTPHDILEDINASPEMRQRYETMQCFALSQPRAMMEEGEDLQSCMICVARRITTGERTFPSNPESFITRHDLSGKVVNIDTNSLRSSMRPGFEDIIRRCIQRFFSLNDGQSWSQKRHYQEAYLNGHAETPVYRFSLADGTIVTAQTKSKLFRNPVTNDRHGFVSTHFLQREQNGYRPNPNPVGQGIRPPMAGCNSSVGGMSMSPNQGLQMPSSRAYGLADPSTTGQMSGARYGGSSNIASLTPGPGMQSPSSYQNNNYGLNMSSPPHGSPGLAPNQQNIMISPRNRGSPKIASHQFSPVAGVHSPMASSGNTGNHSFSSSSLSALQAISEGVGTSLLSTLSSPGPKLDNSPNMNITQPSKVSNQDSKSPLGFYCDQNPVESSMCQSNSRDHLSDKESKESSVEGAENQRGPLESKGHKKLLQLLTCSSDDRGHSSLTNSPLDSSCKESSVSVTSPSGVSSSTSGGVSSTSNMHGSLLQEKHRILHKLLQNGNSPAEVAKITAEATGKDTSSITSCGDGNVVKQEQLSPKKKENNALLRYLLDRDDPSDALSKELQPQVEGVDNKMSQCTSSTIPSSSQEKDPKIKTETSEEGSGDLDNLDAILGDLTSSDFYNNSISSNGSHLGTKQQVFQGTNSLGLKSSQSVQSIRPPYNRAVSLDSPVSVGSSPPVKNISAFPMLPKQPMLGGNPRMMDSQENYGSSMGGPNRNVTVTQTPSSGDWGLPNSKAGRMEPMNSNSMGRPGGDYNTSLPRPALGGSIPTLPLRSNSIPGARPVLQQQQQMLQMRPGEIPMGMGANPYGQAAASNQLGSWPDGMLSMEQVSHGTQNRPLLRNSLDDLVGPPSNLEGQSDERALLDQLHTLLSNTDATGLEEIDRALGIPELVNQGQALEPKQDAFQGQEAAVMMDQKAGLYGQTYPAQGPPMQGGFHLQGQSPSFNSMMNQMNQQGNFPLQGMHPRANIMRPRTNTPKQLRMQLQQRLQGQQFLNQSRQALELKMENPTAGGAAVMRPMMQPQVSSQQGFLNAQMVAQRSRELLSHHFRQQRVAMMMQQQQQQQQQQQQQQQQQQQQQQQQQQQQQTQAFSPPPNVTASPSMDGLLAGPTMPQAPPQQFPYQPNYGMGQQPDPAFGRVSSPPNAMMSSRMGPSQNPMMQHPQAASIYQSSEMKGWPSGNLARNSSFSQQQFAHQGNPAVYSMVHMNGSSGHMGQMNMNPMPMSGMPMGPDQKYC
Active calls of the source: *. An excerpt weighted towards active compounds, which were near 0.84% of everything screened. Unless noted, no stated cut-off is given here; in the data, active means activation above about 22%; inactive means the rest.

O=c1[nH]c(S)nc2sc3c(c12)CCCC3 was read as PPARg SRC-3 ag 13, SRC1 TRFRET art 2564*, SRC2 TRFRET art 2002*, PPARg SRC2 recr 29*, SRC3 TRFRET art 2183*, PPARg SRC-1 ag 23*, PPARg SRC2 conf 17, PPARg SRC1 conf 11 and PPARg SRC3 ag 12.
Cc1cccc(OCc2nnc(SCC(=O)O)n2Cc2ccccc2)c1 was read as PPARg SRC-3 ag -2, SRC1 TRFRET art 1652, SRC2 TRFRET art 1599, PPARg SRC2 recr 1, SRC3 TRFRET art 1642 and PPARg SRC-1 ag 4.
For COc1ccc(NC(=O)N2CCN(S(C)(=O)=O)CC2)c(OC)c1 the results were PPARg SRC-3 ag -1, SRC1 TRFRET art 1973, SRC2 TRFRET art 1616, PPARg SRC2 recr 5, SRC3 TRFRET art 1733 and PPARg SRC-1 ag 10.
Screening O=C(Nc1cccnc1)c1sc(Nc2ccccc2F)nc1-c1ccccc1 returned PPARg SRC-3 ag 31*, SRC1 TRFRET art 3447*, SRC2 TRFRET art 3029*, PPARg SRC2 recr 48*, SRC3 TRFRET art 3407*, PPARg SRC-1 ag 50*, PPARg SRC2 conf 68*, PPARg SRC1 conf 50* and PPARg SRC3 ag 46*.
For COc1cc(-c2nc(-c3ccccc3)c(-c3cccs3)[nH]2)cc(OC)c1OC the results were PPARg SRC-3 ag 1, SRC2 TRFRET art 1650, PPARg SRC2 recr 10 and PPARg SRC-1 ag 7.
CCCCc1cc(=O)oc2cc(O)cc(O)c12 was read as PPARg SRC-3 ag 13, SRC1 TRFRET art 2687*, SRC2 TRFRET art 2054*, PPARg SRC2 recr 20, SRC3 TRFRET art 2006, PPARg SRC-1 ag 28*, PPARg SRC2 conf 13, PPARg SRC1 conf 9 and PPARg SRC3 ag 11.
O=C(N/N=C/c1ccc(N2CCOCC2)cc1)c1ccccc1OCCOc1ccccc1 was read as PPARg SRC-3 ag 3, SRC1 TRFRET art 1780, SRC2 TRFRET art 1784, PPARg SRC2 recr 18, SRC3 TRFRET art 1804 and PPARg SRC-1 ag -1.
COc1ccc(CC(=O)Nc2ccc(C(=O)Nc3ccccc3C(=O)O)cc2)cc1OC was read as PPARg SRC-3 ag -2, SRC1 TRFRET art 1557, SRC2 TRFRET art 1765, PPARg SRC2 recr -6, SRC3 TRFRET art 1744 and PPARg SRC-1 ag 6.
Screening O=C(CSc1ncnc2c1oc1ccccc12)c1cccs1 returned PPARg SRC-3 ag 69*, SRC2 TRFRET art 2091*, PPARg SRC2 recr 30*, PPARg SRC-1 ag 52*, PPARg SRC2 conf 38*, PPARg SRC1 conf 25* and PPARg SRC3 ag 23.
Screening Cc1onc(-c2ccccc2Cl)c1C(=O)Nc1nnc(-c2ccc(F)cc2)s1 returned PPARg SRC-3 ag 32*, SRC2 TRFRET art 1917, PPARg SRC2 recr 22*, PPARg SRC-1 ag 17, PPARg SRC2 conf 17, PPARg SRC1 conf 10 and PPARg SRC3 ag 11.
`CN(Cc1ccccc1)C(=O)CSc1cc(=O)n(C)c2ccccc12` gave PPARg SRC-3 ag 31*, SRC1 TRFRET art 3203*, SRC2 TRFRET art 2656*, PPARg SRC2 recr 17, SRC3 TRFRET art 2514*, PPARg SRC-1 ag 46*, PPARg SRC2 conf 32*, PPARg SRC1 conf 22* and PPARg SRC3 ag 24*.
Screening CCN(CC)c1ccc(C=Nc2cc(C)ccc2C)c(O)c1 returned PPARg SRC-3 ag 3, SRC1 TRFRET art 2287, SRC2 TRFRET art 1541, PPARg SRC2 recr 8, SRC3 TRFRET art 1646 and PPARg SRC-1 ag 21*.
For Brc1ccc(-c2nc3ccccc3s2)s1 the results were PPARg SRC-3 ag 93*, SRC2 TRFRET art 3008*, PPARg SRC2 recr 63*, PPARg SRC-1 ag 71*, PPARg SRC2 conf 89*, PPARg SRC1 conf 66* and PPARg SRC3 ag 59*.
COC(=O)Cc1c(C)c2c(O)cc(C)cc2oc1=O was read as PPARg SRC-3 ag 35*, SRC2 TRFRET art 2058*, PPARg SRC2 recr 30*, PPARg SRC-1 ag 20*, PPARg SRC2 conf 27*, PPARg SRC1 conf 21* and PPARg SRC3 ag 18.
For CCCCCc1cc(O)c2c(C)cc(=O)oc2c1 the results were PPARg SRC-3 ag 21, SRC2 TRFRET art 1926, PPARg SRC2 recr 14, PPARg SRC-1 ag 19*, PPARg SRC2 conf 16, PPARg SRC1 conf 7 and PPARg SRC3 ag 12.
Screening CCN1CCN(C(=O)C(C)Nc2ccc(OC)cc2OC)CC1 (centres undefined) returned PPARg SRC-3 ag 7, SRC1 TRFRET art 1740, SRC2 TRFRET art 1586, PPARg SRC2 recr -3, SRC3 TRFRET art 1516 and PPARg SRC-1 ag 11.
`COc1cccc(NC(=O)CSc2c3c(nc4ccccc24)CCCC3)c1` gave PPARg SRC-3 ag 13, SRC1 TRFRET art 2392*, SRC2 TRFRET art 1718, PPARg SRC2 recr 21, SRC3 TRFRET art 2050, PPARg SRC-1 ag 21*, PPARg SRC2 conf 22*, PPARg SRC1 conf 17 and PPARg SRC3 ag 15.
Screening O=c1c(Cl)c(N2CCN(S(=O)(=O)c3ccc(F)cc3)CC2)cnn1-c1cccc(Cl)c1 returned PPARg SRC-3 ag 45*, SRC2 TRFRET art 1804, PPARg SRC2 recr 5, PPARg SRC-1 ag 47*, PPARg SRC2 conf 45*, PPARg SRC1 conf 39* and PPARg SRC3 ag 24*.
CC(=O)c1sc(NC(=O)c2ccco2)nc1-c1ccccc1 was read as PPARg SRC-3 ag 8, SRC2 TRFRET art 1647, PPARg SRC2 recr 6 and PPARg SRC-1 ag 6.
CC1CCc2c(sc(Nc3nc4c(F)cccc4s3)c2C(N)=O)C1 (centres undefined) was read as PPARg SRC-3 ag 0, SRC1 TRFRET art 1865, SRC2 TRFRET art 1668, PPARg SRC2 recr 14, SRC3 TRFRET art 1693 and PPARg SRC-1 ag 12.
`COc1cccc(C2C3=C(CCCC3=O)Nc3[nH]n(-c4ccccc4)c(=O)c32)c1` (centres undefined) gave PPARg SRC-3 ag 7, SRC1 TRFRET art 1713, SRC2 TRFRET art 1591, PPARg SRC2 recr 10, SRC3 TRFRET art 1360 and PPARg SRC-1 ag -1.
`COc1ccccc1C(=O)N1c2ccccc2Sc2ccccc21` gave PPARg SRC-3 ag 3, SRC1 TRFRET art 1706, SRC2 TRFRET art 1478, PPARg SRC2 recr -1, SRC3 TRFRET art 1597 and PPARg SRC-1 ag -2.

Bioassay records from PubChem BioAssay.
